Bioassay records (PubChem BioAssay)
Compounds with a hit are over-represented: about 21% of the library has one in this group of screens.
Pf growth 48h = P. falciparum growth inhibition at 48 hours (one generation); Potency, µM (series often up to 28.7 µM), without a hit: top-dose activity change, negative = inhibition, usual class: inhibitors; P. falciparum luciferase growth in erythrocytes, 48 h; 310,000 tested, 5.9% active; note: potency is the fitted concentration of half-maximal effect; % is set by controls: 0 for no effect and ±100 for the full control effect
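Read-out is firefly luciferase luminescence from an integrated reporter in P. falciparum, so falling signal marks reduced parasite growth. Infected erythrocytes were at 2% hematocrit and 0.1% parasitemia (final) in Albumax-supplemented RPMI 1640.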
HCV inhibitor = HCV inhibition | Huh7.5.1 HCVcc-Cre infection, luciferase reporter, 44 h | Potency, µM (series often up to 41.8 µM), without a hit: at the highest dose activity change, negative = inhibition, usual class: inhibitors | 340,000 tested, 3.4% active | AID 651820; note: potency is the fitted concentration of half-maximal effect; % is set by controls: 0 for no effect and ±100 for the full control effect
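Antiviral activity was scored by luciferase reporter output from cells infected with HCVcc-Cre (~0.5 moi) in presence of compound, 44 h infection period, cells seeded 1,000/well 4 h prior.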
Shiga toxin inh = inhibitors of Shiga toxin in Vero cells; Vero cells, Shiga toxin protein synthesis inhibition reporter; inhibition, % at 38.7 µM; 290,000 tested, 9.2% active; AID 2315; in the data active = inhibition mostly above about 28%, no sharp cut-off; inactive = mostly below about 43%; note: 0% is about no effect
AMA1-RON2 inh = AMA1-RON2 (P. falciparum) interaction inhibition; 360,000 tested, 0.2% active; AlphaScreen AMA1-biotinylated RON2 peptide binding; Potency, µM (doses to about 58.2 µM), inactives show at the highest dose activity change, negative = inhibition, usual class: inhibitors; AID 720542;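 note: potency is the fitted concentration of half-maximal effect; 0% = vehicle wells and -100% = peptide control; nearly all actives have a fitted effect of over 45% in size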
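AMA1 (3D7) with his tag at 25 nM final met compounds first, then biotinylated RON2 peptide at 25 nM; detection used donor plus acceptor beads, 10 µg/mL apiece, read by AlphaScreen after 30 min at room temperature.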
CHX counter = counter-screen hit for Shiga toxin inhibitors, cycloheximide. cell reporter, cycloheximide protein synthesis inhibition counterscreen. max response, %. 300,000 tested, 12% active; in the data active = max response mostly above about 13%, no sharp cut-off; inactive = mostly below about 14%; note: read at 38.3 µM for the half of the compounds with a filed dose; 0% is about no effect
Pf growth 96h = P. falciparum growth inhibition at 96 hours | AID 504834 | P. falciparum luciferase reporter growth, 96 h | 320,000 tested, 6.9% active | Potency, µM (series often up to 28.7 µM), inactives show at the top dose activity change, negative = inhibition, most hits filed as inhibitors; note: potency is the fitted concentration of half-maximal effect; % is set by controls: 0 for no effect and ±100 for the full control effect
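96 h incubation, 37 C, 5% CO2, of luciferase-reporter P. falciparum-infected RBCs (2% hematocrit, 0.05% parasitemia final) with test compounds; endpoint luminescence.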
An asterisk follows results filed as active; ? = inconclusive; / = no result given; [ ] = remark or other dose. Unless noted, calls come from the whole dose curve; as a rule, active = well fitted curve in the direction sought with a large enough effect; inconclusive = small, poorly fitted or top-dose-only effect, or another doubt; inactive = no such curve, though single readings can be large; an effect the other way counts as inactive or inconclusive.

SMILES | Pf growth 48h | HCV inhibitor | Shiga toxin inh | AMA1-RON2 inh | CHX counter | Pf growth 96h
Cc1cc([N+](=O)[O-])c2ccccc2[n+]1[O-] | ? | 11.2µM* | -31.9 | 1.9% | -4.1 | -19.5%
O=C(c1ccccc1)N1CCN(CC(O)COc2cccc3ccccc23)CC1 (configuration not stated) | ? | 14.8% | / | -2.2% | -0.5 | -0.3%
Cc1cccc2cc(CN(CC(C)C)S(=O)(=O)c3ccccc3)c(=O)[nH]c12 | ? | ? | -5.9 | 4.1% | -11.6 | 13.1µM*
N#Cc1ccc(CSc2nc(N)cc(=O)[nH]2)cc1 | ? | -2.7% | -7.2 | 4.7% | -3.1 | -22.1%
O=C(c1ccncc1)N1CCN(S(=O)(=O)c2ccc(F)cc2)CC1 | 7.9% | 4.6% | -7.3 | -7.7% | -0.4 | -18.0%
COc1ccc(-n2nc3ccc(NS(C)(=O)=O)cc3n2)cc1Cl | 54.6% | ? | 34.5* | -18.0% | 9.6* | 25.9%
O=[N+]([O-])C(/C=C(/Cl)[N+](=O)[O-])=C(N1CCCCC1)N1CCCCC1 | 8.28µM* | 17.2% | 16.9 | 7.9% | 2.6 | 5.22µM*
O=C(COC(=O)/C=C/c1cccc(Br)c1)Nc1ccc(Cl)cn1 | / | / | / | 26.1% | / | /
O=C(Nc1nnc([C@@H]2C[C@H](O)[C@@H](CO)O2)s1)c1c(F)cccc1F | / | / | / | 6.2% | / | /
O=C(c1ccc([N+](=O)[O-])cc1)N1CCN(c2cccc3[nH]ccc23)CC1 | ? | ? | -3.7 | -3.3% | 1.6 | ?
O=C1C=C(c2ccccc2)C[C@@H](c2ccc(Cl)cc2)C1 | 2.62µM* | -4.3% | / | 30.8% | / | ?
CCOC(=O)c1ccc(C(=S)N2CCCC2)cc1 | 36.9% | 12.8% | -3.8 | 26.9% | -1.0 | 29.8%
O=C(Cc1ccccc1)NCC(=O)Nc1ccccc1Br | 13.5% | 15.6% | 37.2 | -1.7% | -1.8 | 32.9%
CCC(=O)NC(=S)Nc1cccc(NC(=O)c2ccccc2)c1 | 12.8% | ? | -9.3 | 9.6% | -1.0 | ?
O=C(Oc1cccc(-c2cnc3ccccc3n2)c1)c1ccco1 | 331.9% | 3.4% | 48.8 | -12.0% | 45.4* | 89.4%
Cc1ccc(N2C(=O)[C@@H]3[C@H](C2=O)[C@H]2C=CC=NN2[C@@H]3C(=O)Nc2ccccc2)cc1 | ? | -4.6% | 14.9 | 13.1% | 16.5* | ?
CC(Sc1nc(NCc2ccccc2)nc(N(C)C)n1)C(=O)Nc1ccccc1 (configuration not stated) | ? | ? | -8.9 | -2.1% | -1.3 | 5.22µM*
C=CCOc1cccc(C(=O)N2CCCC(CCC(=O)NCc3ccccc3F)C2)c1 (configuration not stated) | -10.8% | -13.7% | 72.9 | 6.5% | 28.7* | 20.5%
Cc1ccc(-c2nn(-c3ccccc3)cc2C(=O)Nc2ccc(C(=O)O)cc2)cc1 | 85.3% | -5.3% | 47.8* | -17.0% | 21.1* | ?
O=C(/C=C/c1ccco1)Nc1ccccn1 | 255.5% | ? | 43.1* | -17.5% | 36.2* | 5.8%
Cc1ccc2cc(C=C(C#N)C#N)c(N3CCCCC3)nc2c1 | 0.4% | ? | 13.8 | 2.7% | 13.2 | 0.0%
CC1(c2nnnn2C2CCCC2)CCC(=O)N1c1ccc2c(c1)OCCO2 (configuration not stated) | / | / | / | -1.0% | / | /
COn1c(-c2ccc(C)cc2)nc2ncccc21 | -1.1% | -11.3% | 30.4 | -0.3% | 20.9* | -14.1%
O=C(N/N=C/C=C/c1ccc([N+](=O)[O-])cc1)C1COc2ccccc2O1 (configuration not stated) | 10.6% | -14.6% | 14.1 | 68.1% | 3.6 | 11.7µM*
O=[N+]([O-])c1cc(/C=N/O)ccc1Oc1ccccc1Cl | 94.7% | -9.8% | 50.1* | -14.0% | 52.5* | -9.0%
SMILES | Pf growth 48h | HCV inhibitor | Shiga toxin inh | AMA1-RON2 inh | CHX counter | Pf growth 96h
CC(C)CN1CCN(Cc2cccn2-c2ccccn2)CC1CCO (configuration not stated) | 55.3% | 6.9% | 17.6 | -3.1% | 0.6 | 8.28µM*
CC1CCCCC1NC(=O)C1CCC(CNc2c(N3CCCCC3)c(=O)c2=O)CC1 (configuration not stated) | -6.8% | 8.7% | -10.6 | 3.6% | -0.9 | -18.5%
O=C(CN(C1CCCCC1)S(=O)(=O)c1ccccc1)NCc1cccnc1 | -29.8% | 4.6% | 2.5 | 0.7% | 5.8 | 9.28µM*
Cc1oc(C(C)(C)C)cc1C(=O)Nc1ccc(C(=O)O)cc1 | 53.9% | 26.5% | 47.6 | 8.0% | 35.8* | ?
CCCN1CCC(NC(=S)Nc2ccc(C(=O)OCC)cc2)CC1 | 11.7µM* | ? | -5.3 | 15.6% | -1.0 | -12.1%
Cc1ccc(-c2cc(C(=O)NCc3ccccn3)c3ccccc3n2)cc1C | 8.28µM* | ? | 65.8* | 114.0% | 30.8* | -7.6%
CCCN(C(=O)c1nc2nc(C)cc(C)n2n1)c1c(N)n(Cc2ccccc2)c(=O)[nH]c1=O | 5.2% | 6.4% | / | -1.3% | / | 33.5%
NC(=O)c1ccc(-c2nnc(Nc3ccc(S(N)(=O)=O)cc3)c3ccccc23)cc1 | ? | -1.6% | 13.5 | -7.1% | 4.4 | 19.0%
Cc1cc(C)c2c(N)c(C(=O)Nc3ccc(F)cc3)sc2n1 | 250.9% | -11.4% | 91.8* | 2.2% | 44.6* | ?
N#C/C(=C\c1ccncc1)c1ccccn1 | ? | ? | 5.8 | -3.5% | 2.4 | 10.4µM*
O=C(NCc1ccccn1)c1cc(-c2ccc(Cl)cc2)nc2ccccc12 | ? | -42.0% | 33.1* | 78.7% | 9.6 | ?
O=[N+]([O-])c1cc(Cl)ccc1-c1nc(-c2ccccc2)no1 | 244.6% | 0.9% | 61.8* | ? | 58.5* | -4.5%
CCOC(=O)C1CCCCN1S(=O)(=O)c1ccc2c(c1)CC(C)N2C(=O)C1CCC1 (configuration not stated) | ? | ? | -3.4 | -2.3% | 7.3 | 27.4%
O=C(NC(=S)Nc1cccnc1)c1cc2ccccc2o1 | 3.1% | -7.6% | 56.6* | 0.0%[2.32 µM] | 45.5* | 68.6%
CCOC(=O)C1CCN(c2nnc(N3CCCC3=O)s2)CC1 | 57.6% | -5.7% | 42.8* | 4.4% | 23.4* | 0.828µM*
CCCS(=O)(=O)NC(=O)C1(C)CCN(C(=O)c2nc(C)oc2C)C1 (configuration not stated) | / | / | / | 1.5% | / | /
CO[C@H]1C[C@@H]2CC[C@@H](C)[C@@](O)(O2)C(=O)C(=O)N2CCCC[C@H]2C(=O)O[C@H]([C@H](C)C[C@@H]2CC[C@@H](O)[C@H](OC)C2)CC(=O)[C@H](C)C=C(C)[C@@H](O)[C@@H](OC)C(=O)[C@H](C)C[C@H](C)C=CC=CC=C1C | 5.22µM* | / | 2.7 | / | 6.1 | 0.928µM*
COc1ccc(C)cc1NC(=O)c1cc(S(=O)(=O)N2CCCCC2)ccc1N1CCOCC1 | 11.7µM* | ? | / | 0.2% | / | ?
COc1cc(N)c(Cl)cc1C(=O)OCC(=O)NCc1cccs1 | / | ? | / | 16.4% | / | /
COc1ccc(C(O)c2nc(-c3ccc(F)c(Cl)c3)cs2)cc1 (configuration not stated) | / | / | / | 6.0% | / | /
COc1ccc(C(=O)N/C(=C\c2ccco2)C(=O)NC2CCS(=O)(=O)C2)cc1 (configuration not stated) | -20.5% | 8.3% | -8.1 | -5.7% | 6.2 | ?
